# Assay results reported in PubChem BioAssay AID411 (National Center for Advancing Translational Sciences (NCATS), 2006).
# “And” between values parts separate entries of the source, which are not always exact repeats. Equal entries are not always repeated. About 1,600 (2.2%) of roughly 72,000 compounds were called active. What follows is part of a selection rich in actives, with near analogues and random picks from the rest. A number with no mark means an inactive call. Calls follow the shape of the dose curve; as a rule, active = well fitted inhibition curve with a large enough effect; inconclusive = small, poorly fitted or top-dose-only effect; inactive = flat fitted curve, though single readings scatter.
# Target: Luciferin 4-monooxygenase (Photinus pyralis) (UniProt P08659)
# Assay: qHTS Assay for Inhibitors of Firefly Luciferase; also: nearly all actives have a fitted effect of over 40% in size
# Details: purified firefly luciferase, luminescence, 8 min; series mostly up to 57.1 µM; activity change, negative = inhibition: at the top concentration
# Summary of the method: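 Compounds were tested as concentration series (qHTS) against purified P. pyralis luciferase with luciferin and 10 uM ATP in 50 mM imidazole pH 7.2, 50 mM KCl, 7 mM MgCl2, 0.01% Tween 20, 0.05% BSA. Luminescence was read after 8 min at ambient temperature.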
# % is scaled to controls: 0 for no effect and ±100 for the full control effect; potency is read from the fitted curve at half-maximal effect.
# Luciferin 4-monooxygenase (Photinus pyralis), sequence (P08659 whole entry, looked up): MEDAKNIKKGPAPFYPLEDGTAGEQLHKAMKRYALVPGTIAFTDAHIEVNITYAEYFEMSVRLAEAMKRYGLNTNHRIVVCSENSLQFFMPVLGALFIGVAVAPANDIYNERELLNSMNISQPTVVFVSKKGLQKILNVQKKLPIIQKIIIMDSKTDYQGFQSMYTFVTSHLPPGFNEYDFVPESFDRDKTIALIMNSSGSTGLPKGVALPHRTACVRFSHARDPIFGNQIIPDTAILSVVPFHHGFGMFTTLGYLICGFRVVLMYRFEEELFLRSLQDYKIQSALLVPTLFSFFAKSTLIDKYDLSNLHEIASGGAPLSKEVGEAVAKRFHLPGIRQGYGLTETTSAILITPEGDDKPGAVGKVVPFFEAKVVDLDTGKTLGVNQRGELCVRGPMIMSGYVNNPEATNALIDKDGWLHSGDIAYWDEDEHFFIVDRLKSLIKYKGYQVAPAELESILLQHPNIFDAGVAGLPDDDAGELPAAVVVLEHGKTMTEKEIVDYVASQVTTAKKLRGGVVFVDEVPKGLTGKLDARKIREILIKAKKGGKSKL
SMILES,"activity change, negative = inhibition",Potency
Cc1ccnc(N2CCCC(C(=O)Nc3cc(F)ccc3C)C2)n1 (stereo not drawn),2.9%,–
Cc1ccnc(NC(=O)c2ccc(NC(=O)c3ccco3)cc2)c1,–,25.1 µM (active)
COc1c(Br)cc2c(C)c(C(=O)N3CCOCC3)oc2c1Br,-0.12%,–
O=C1C(c2ccccn2)=[N+]([O-])c2ccccc21,-5.6%,–
Cc1nc2cnc(N3CCN(C)CC3)nc2n(CCC#N)c1=O,0.64% [at 11.4 µM],–
COc1cccc(-c2nc3n(n2)C(c2ccccc2Cl)C(C(N)=O)=C(C)N3)c1 (stereo not drawn),-0.456%,–
COc1ccccc1Nc1ncc(C(C)=O)c(C)n1,-24.1%,–
COC(=O)c1sc(NC(=O)c2csc3c2CCCC3)nc1C,–,10 µM (active)
Cn1c(=NC(=O)CSCC(=O)N2CCCCC2)sc2ccccc21,1.33%,–
O=C(Nc1ccc2c(c1)OCCO2)C1CCCN(c2ncccn2)C1 (stereo not drawn),–,10 µM (active)
c1ccc2[nH]c(-c3nc4ccccc4[nH]3)nc2c1,–,2.51 µM (active)
Cc1ccc(C(=O)N2CCCCCC2)cc1Br,-0.659%,–
O=C(Nc1ccc(NC(=O)c2cccs2)cn1)c1ccco1,–,5.01 µM (active)
O=c1oc2cc(O)ccc2cc1-c1ccc(F)cc1,4.51%,–
COc1ccc(NC(=O)c2cccc(NC(=O)c3ccco3)c2)c(OC)c1,-17.4%,–
Cn1nnc(NC(=O)CSc2ncn[nH]2)n1,-1.66%,–
O=C(c1cn(-c2ccccc2)nc1-c1cccnc1)N1CCCCC1,-2.89%,–
CCOC(=O)N1CCC(NC(=O)c2cnn3ccccc23)CC1,2.3%,–
O=C(Nc1ccc(Oc2ccccc2)cc1)c1ccco1,–,15.8 µM (active)
CC(C)Cc1cc(C(=O)Nc2cc(Br)ccc2O)no1,–,12.6 µM (active)
O=C1c2cccnc2C(Nc2ccc(S(=O)(=O)N3CCCCCC3)cc2)N1Cc1ccccc1 (stereo not drawn),-2.25%,–
O=C(Oc1ccccc1)c1ccc2nccnc2c1,-17.8%,–

SMILES,"activity change, negative = inhibition",Potency
Cc1cnc(NC(=O)CSc2nnc(-c3ccc(Cl)cc3Cl)n2N)s1,-5.3%,–
CCOc1cc2c(cc1OCC)C(C(=O)O)C(c1ccc(OC)c(O)c1)N(C)C2=O (stereo not drawn),6.01%,–
O=C1C[C@@H](O)[C@@H](O)[C@H]2[C@@H]3C(=O)N(Cc4ccc5c(c4)OCO5)C(=O)[C@@H]3CC[C@H]12,1.52% [at 11.4 µM] and -0.708% [at 11.4 µM],–
Cn1c(=NC(=O)c2cnccn2)sc2ccccc21,–,12.6 µM (active)
CCOc1ccc(N2C(=O)CC(N(O)c3ccccc3)C2=O)cc1 (stereo not drawn),0.494%,–
COc1cc(-c2nc(-c3ccncc3)no2)cc(OC)c1OC,-4.91%,–
CCOc1ccc(-c2nnn(CC(=O)N3CCN(c4ccc(OC)cc4)CC3)n2)cc1OCC,-0.335%,–
COC(=O)c1cn(C)c2ccc(S(=O)(=O)N3CC(C)CC(C)C3)cc2c1=O (stereo not drawn),2.46%,–
CCCCN(C)C(=O)C1CCN(Cc2ccccn2)CC1,-0.416%,–
COCCNc1ccnc(-c2cccc(NS(C)(=O)=O)c2)n1,0.411% [at 2.29 µM],–
OCCCN1c2ccccc2Nc2nnc(-c3ccccc3)cc21,–,3.98 µM (active)
COC(=O)CNS(=O)(=O)c1ccc(Cc2ccc(S(=O)(=O)NCC(=O)OC)cc2)cc1,2.65%,–
c1ccc(-n2ncc3c2ncn2c(C4CCCCC4)nnc32)cc1,0.168%,–
Cn1c(CNC(=O)C(C)(C)C)nc2ccccc21,1.81%,–
N#CC1=C(N)C(C#N)(C#N)[C@H](c2ccsc2)[C@H]2COCC=C12,5.37%,–
ClC(Cl)(Cl)C(N1CCN(c2ccccc2)CC1)N1CCN(c2ccccc2)CC1,2.2% [at 11.4 µM],–
O=C(O)c1ccc(C(=O)O)c2c(C(=O)O)ccc(C(=O)O)c12,-2.88% [at 11.4 µM],–
O=C(c1ccc([N+](=O)[O-])cc1)[C@@H](Br)[C@@H](Br)c1ccnc2ccccc12,-0.655% [at 11.4 µM],–
CCOC(=O)C1C(=O)NC(N2CCN(c3ccccc3)CC2)=NC1c1ccco1 (stereo not drawn),2.05%,–
c1ccc(COc2nsnc2N2CCOCC2)cc1,-12.5%,–
CCOc1nc(-c2ccc(OC)cc2)ccc1-c1noc(-c2cc(OC)c(OC)c(OC)c2)n1,1.4%,–
COC(=O)c1cc(Cl)c(NC(=O)c2ccco2)cc1OC,-0.363%,–

SMILES,"activity change, negative = inhibition",Potency
CC1CCC(NS(=O)(=O)c2ccc3c(c2)n(C)c(=O)c(=O)n3C)CC1 (stereo not drawn),0.852%,–
COC(=O)c1sccc1NC(=O)c1csc2c1CCCC2,-1.4%,–
CCOc1cc(C)c(Cl)cc1S(=O)(=O)n1nnc2ccccc21,1.16%,–
CC1CCC(NC(=O)c2ccc(N3CCCC3=O)cc2)CC1 (stereo not drawn),-12.8%,–
COc1ccc(Br)c2c1C[C@H](C(=O)O)CC2,3.64% [at 11.4 µM],–
COc1ccc(NC2CC(=O)N(C)C2=O)cc1 (stereo not drawn),2.41% [at 25.5 µM],–
Cc1ccc(OCC(=O)Nc2ccc(-c3nnc(-c4ccco4)o3)cc2)cc1,0.889%,–
COc1ccc2[nH]c3c(=O)n(Cc4ccco4)cnc3c2c1,-4.13%,–
COc1cccc2sc(Nc3nc(C)c(C(C)=O)s3)nc12,–,5.01 µM (active)
CCOC(=O)C1C(=O)C=C(c2ccc(OC)cc2)CC1c1ccco1 (stereo not drawn),–,25.1 µM (active)
CN(C)CCCNc1c2c(c(C#N)c3nc4ccccc4n13)CCC2,-1.09%,–
COc1ccc(-c2cc3ccc(OCc4nn[nH]n4)cc3oc2=O)cc1,–,3.16 µM (active)
CN1CCN(CC(=O)Nc2sc3c(c2C#N)CCC(C(C)(C)C)C3)CC1 (stereo not drawn),2.15%,–
CC(=O)/C(C)=N\O,–,inactive
CC(C)C(=O)N1CCN(c2nc(-c3ccccc3)c3c(c2C#N)CC(C)(C)OC3)CC1,0.212% [at 25.5 µM],–
OCCCNCc1ccccn1,3.67% [at 11.4 µM],–
CCOc1ccc(OCc2ccc(C(=O)Nc3cccc(C)n3)o2)cc1,2.72%,–
CC(C)CNC(=O)c1cc(-c2ccc(Br)cc2)on1,-1.15%,–
Cc1ccc2oc(=O)c3cnn(CC(=O)N4CCCCCC4)c3c2c1,0.564%,–
CCCC(=O)N1c2ccc(-c3csc(N)n3)cc2CC1C (stereo not drawn),–,12.6 µM (active)
CC(C)(C)NC(=O)c1cc(NC(=O)c2ccco2)cc(NC(=O)c2ccco2)c1,-5.21%,–
C[N+](C)(C)CCCCCNCC12CC3CC(CC(C3)C1)C2,1.32%,–

SMILES,"activity change, negative = inhibition",Potency
O=C(Nc1ncccn1)c1cccs1,1.5%,–
COC(=O)c1ccc(NC(=O)c2ccco2)cc1,–,20 µM (active)
COC(=O)c1cn(-c2ccccc2)nc1-c1cccnc1,1.75%,–
Cc1nc(SCC(=O)Nc2cc(C)on2)c2c(C)c(C)sc2n1,1.36%,–
Cc1nn2c3cc(N4CCOCC4)ccc3nc2c2ccccc12,–,2 µM (active)
CCc1nnc(NC(=O)c2cccs2)s1,-7.96%,–
CCCCN(CCCC)CCC(O)c1cc2c(Cl)cc(Cl)cc2c2cc(C(F)(F)F)ccc12 (stereo not drawn),-2.13% [at 25.5 µM],–
COc1ccc(OCC(=O)OCCN(C)C)cc1,-3.76% [at 25.5 µM],–
COc1cccc(OC)c1C(=O)Nc1nnc(C(C)C)s1,2.84%,–
C=CCn1c(SCn2nnc3ccccc3c2=O)nnc1-c1ccc(Cl)cc1,-0.689%,–
CCc1cc2c(=O)c(-c3ccon3)c(N)oc2cc1OC,–,3.98 µM (active)
Cc1cccc(NC(=O)COc2ccc(Br)cc2C)n1,–,10 µM (active)
COc1ccc(CCNC(=O)c2ccco2)cc1,-4.8%,–
CC1CCCN(c2ccc(C(=O)NCCc3ccccc3)cn2)C1 (stereo not drawn),–,15.8 µM (active)
CC(=O)N1CSCC1C(=O)O (stereo not drawn),4.56%,–
Cc1cc(C)c2c(n1)nn1c(N3CCOCC3)cc(C)nc21,1.01%,–
O=S(=O)(Nc1ccccn1)c1ccc(Oc2ccccc2)cc1,-1.02%,–
CCOC(=O)C1=C(C)NC(=O)N(C(C)=O)C1c1ccc(Cl)cc1 (stereo not drawn),1.78%,–
O=C(c1ccc(F)cc1)C1CCN(CCCCc2ccccc2)CC1,-0.998%,–
O=S(=O)(c1cccs1)N1CCN(Cc2ccccc2)CC1,0.959%,–
CCC(=O)Oc1cccc(C(=O)Nc2ccc(-c3nnc(-c4ccco4)o3)cc2)c1,-6.47%,–
O=C(c1cnn2ccccc12)N1CCc2ccccc21,–,12.6 µM (active)

SMILES,"activity change, negative = inhibition",Potency
CC(C)c1nc(-c2ccccn2)no1,-1.32%,–
CCn1nc(C(=O)OCC(=O)N2c3ccccc3CC2C)c2ccccc2c1=O (stereo not drawn),-32.8%,–
CC(=O)N1CCC2(CCCN(Cc3ccccc3)C2)CC1,-1.06% [at 11.4 µM],–
COc1ccc(N(C(=O)c2cccnc2)S(=O)(=O)c2ccc3c(c2)n(C)c(=O)n3C)cc1,3.46%,–
COc1ccc2[nH]c3ccc(OC)cc3c2c1,–,20 µM (active)
CCOC(=O)c1sc(NC(=O)c2cc(S(=O)(=O)N3CCOCC3)ccc2C)nc1C,1.64%,–
CCOC(=O)C1CCN(C(c2cc3cc(C)cc(C)c3[nH]c2=O)c2nnnn2C2CCCCC2)CC1 (stereo not drawn),3.48%,–
CCOc1ccc(C(C)C)cc1S(=O)(=O)n1nc(C)cc1C,0.916%,–
O=C(c1cccc(C(=O)N2CCc3ccccc32)n1)N1CCc2ccccc21,-0.0998%,–
CCc1cccc(C)c1NC(=O)CSc1nnc(-c2ccco2)n1N,3.08%,–
CCc1nc2ccccc2n(CCOCCOCCn2c(=O)c(CC)nc3ccccc32)c1=O,3.93%,–
COc1ccc(-n2ncc3c(N4CCCc5ccccc54)ncnc32)cc1,–,12.6 µM (active)
CCOC(=O)c1nnn(-c2nonc2OC)c1-c1ccccc1,1.47%,–
CCOc1cc(NC(=O)c2ccco2)c(OCC)cc1NC(=O)COc1ccccc1,-1.31%,–
CCn1c(=N)n(CC(=O)c2cccc(OC)c2)c2ccccc21,-14.7%,–
CN(C)c1ccc(-c2nc(NCCN3CCOCC3)c3ccccc3n2)cc1,-10.7% [at 2.29 µM],–
O=C(Oc1ccc(-c2nc(-c3ccccn3)no2)cc1)c1ccccc1,–,2.51 µM (active)
Cc1cccc(-n2ncc3c(N4CCc5ccccc54)ncnc32)c1,0.441%,–
CC(NCCO)C(=O)C12CC3CC(CC(C3)C1)C2 (stereo not drawn),0.832%,–
Cc1ccc(-n2ncc3c(N4CCN(c5ccc(F)cc5)CC4)ncnc32)c(C)c1,0.241%,–
